From PubChem BioAssay (NCATS)
A number with no mark means an inactive call. Results filed as inconclusive are left out. Where a call stands in place of a potency, no number is given. The source made the active and inactive calls. Unless noted, calls follow the shape of the dose curve; as a rule, active = well fitted curve in the direction sought with a large enough effect; inconclusive = small, poorly fitted or top-dose-only effect, or another doubt; inactive = no such curve, though single readings can be large; an effect the other way counts as inactive or inconclusive.

Experiments:
[1] = biological target: Tumor susceptibility gene 101 protein (Homo sapiens) (UniProt Q99816); assay: qHTS Validation Assay for Iinhibitors of HIV-1 Budding by Blocking the Interaction of PTAP/TSG101 (AID 485342; calls by dose curve)
Tumor susceptibility gene 101 protein (Homo sapiens), sequence (Q99816 whole entry, looked up, the tested form may be a part): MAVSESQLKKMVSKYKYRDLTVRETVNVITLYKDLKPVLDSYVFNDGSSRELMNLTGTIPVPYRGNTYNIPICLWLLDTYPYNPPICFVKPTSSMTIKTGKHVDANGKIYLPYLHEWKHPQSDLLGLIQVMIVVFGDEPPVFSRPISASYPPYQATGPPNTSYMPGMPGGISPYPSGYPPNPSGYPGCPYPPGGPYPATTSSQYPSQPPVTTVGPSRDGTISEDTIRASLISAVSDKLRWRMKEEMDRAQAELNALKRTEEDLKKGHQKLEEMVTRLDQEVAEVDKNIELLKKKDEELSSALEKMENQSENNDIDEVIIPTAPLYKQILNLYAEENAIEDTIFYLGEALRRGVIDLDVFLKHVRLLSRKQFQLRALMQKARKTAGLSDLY
Method in brief: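 Fluorescence polarization of 50 nM FITC-PTAP peptide bound to 10 uM Tsg101 binding domain was read after 20 min room-temperature incubation with compounds, in 10 mM HEPES pH 7.5, 0.15 M NaCl, 0.01% Tween 20.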

[2] = biological target: Beta-2 adrenergic receptor (Homo sapiens) (UniProt P07550); assay: qHTS validation assay of beta-arrestin-biased ligands of beta2-adrenergic receptor (AID 485366)
Beta-2 adrenergic receptor (Homo sapiens), sequence (P07550 whole entry, looked up): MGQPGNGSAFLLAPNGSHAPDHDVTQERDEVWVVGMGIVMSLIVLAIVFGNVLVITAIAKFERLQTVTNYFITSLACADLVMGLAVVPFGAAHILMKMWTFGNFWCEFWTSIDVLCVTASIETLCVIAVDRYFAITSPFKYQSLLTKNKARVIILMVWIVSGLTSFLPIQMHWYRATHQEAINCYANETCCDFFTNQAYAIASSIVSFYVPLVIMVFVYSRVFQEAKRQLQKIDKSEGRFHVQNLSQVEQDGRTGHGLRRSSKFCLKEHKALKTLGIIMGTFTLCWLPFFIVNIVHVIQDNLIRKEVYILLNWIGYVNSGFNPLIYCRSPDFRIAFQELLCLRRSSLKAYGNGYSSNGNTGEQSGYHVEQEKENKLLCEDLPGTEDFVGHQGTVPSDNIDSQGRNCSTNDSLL
Method in brief: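 Agonist activity is measured as luciferase luminescence downstream of beta-arrestin recruitment to recombinant beta2-AR in Tango cells. Exposure lasts 18 hr at 37 degrees C, and curves are categorized by r2, response size and activity.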

[3] = biological target: ATP-dependent 6-phosphofructokinase (Trypanosoma brucei brucei) (UniProt O15648); assay: qHTS Validation Assay to Find Inhibitors of T. brucei phosphofructokinase (AID 485368); also: potency is read from the fitted curve at half-maximal effect
Method in brief: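 Inhibition derived from concentration-response curves of luminescence, ranked by r2, response size and curve class; the underlying reaction used 1.25 nM PFK, 0.1 mM ATP and 0.5 mM F6P, 45 min, room temperature.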

[4] = Quantitative high throughput screen for delayed death inhibitors of the malarial parasite plastid, 96 hour incubation (AID 488745); also: nearly all actives have a fitted effect of over 70% in size; also: potency is read from the fitted curve at half-maximal effect
Method in brief: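 Decreased firefly luciferase luminescence indicates inhibited growth of reporter-integrated P. falciparum after two generations (96 h, 37 C, 5% CO2). Infected erythrocytes at 0.1% parasitemia, 2% hematocrit, in Albumax-supplemented RPMI 1640.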

[5] = biological target: Thioredoxin reductase 1, cytoplasmic (Rattus norvegicus) (UniProt O89049); assay: qHTS Assay for Substrates of Mammalian Selenoprotein Thioredoxin Reductase 1 (TrxR1) (AID 488772);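 also: series mostly up to about 57 µM; a drop in NADPH fluorescence below the no-compound background marks a TrxR1 substrate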
Thioredoxin reductase 1, cytoplasmic (Rattus norvegicus), sequence (O89049 whole entry, looked up): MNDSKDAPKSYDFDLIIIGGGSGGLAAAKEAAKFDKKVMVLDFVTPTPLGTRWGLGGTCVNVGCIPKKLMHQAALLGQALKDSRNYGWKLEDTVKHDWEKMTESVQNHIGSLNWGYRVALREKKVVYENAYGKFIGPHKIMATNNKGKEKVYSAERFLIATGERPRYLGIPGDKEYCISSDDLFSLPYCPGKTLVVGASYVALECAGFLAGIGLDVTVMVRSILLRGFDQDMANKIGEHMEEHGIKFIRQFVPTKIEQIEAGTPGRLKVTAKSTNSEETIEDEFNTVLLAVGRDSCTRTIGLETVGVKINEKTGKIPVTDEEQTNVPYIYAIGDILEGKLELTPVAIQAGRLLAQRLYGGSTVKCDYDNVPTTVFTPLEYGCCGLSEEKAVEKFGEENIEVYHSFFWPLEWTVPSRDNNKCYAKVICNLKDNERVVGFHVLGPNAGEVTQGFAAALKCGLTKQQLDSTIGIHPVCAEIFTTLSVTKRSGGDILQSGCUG
Method in brief: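 In this dual-purpose format, potential substrates are identified from the first fluorescence read after selenite addition, not from the 8-minute delta. Rat enzyme is preincubated with NADPH and then with compound at ~22 deg C.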

[6] = biological target: Thioredoxin reductase 1, cytoplasmic (Rattus norvegicus) (UniProt O89049); assay: qHTS Assay for Inhibitors of Mammalian Selenoprotein Thioredoxin Reductase 1 (TrxR1) (AID 488773); settings: Potency: inhibition; also: nearly all actives have a fitted effect of over 40% in size; also: potency is read from the fitted curve at half-maximal effect
Method in brief: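 Inhibition is scored from the loss of NADPH fluorescence between first and last reads of an 8-min kinetic run. Selenite (400 uM) was the substrate, added after 15 min compound preincubation at room temperature.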

[7] = biological target: Flap endonuclease 1 (Homo sapiens) (UniProt P39748); assay: qHTS Validation Assay for the Inhibitors of Human Flap endonuclease 1 (FEN1) (AID 488816)
Method in brief: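 Steps: add FEN1 (10 nM reagent) or buffer only; pin compounds; hold 15 min at room temperature; start with substrate, 50 nM final; read at 0 and 15 min; correct, normalize and fit a four-parameter Hill curve.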

[8] = biological target: M-phase phosphoprotein 8 (Homo sapiens) (UniProt Q99549); assay: qHTS Validation Assay for Inhibitors for MPP8 Chromodomain Interactions with Methylated Histone Tails (AID 488949); also: nearly all actives have a fitted effect of over 55% in size; also: potency is read from the fitted curve at half-maximal effect
Method in brief: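 AlphaScreen proximity signal from streptavidin donor and Ni-chelate acceptor beads (10 ug/mL each) reported binding of MPP8 to trimethyl-K9 H3(1-18) peptide, both at 50 nM. The complex formed 30 min before a 30 min compound exposure at room temperature, in PBS pH 7.4.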

[9] = biological target: Chromobox protein homolog 1 (Homo sapiens) (UniProt P83916); assay: qHTS Validation Assay for Inhibitors of HP1-beta Chromodomain Interactions with Methylated Histone Tails (AID 488953); also: nearly all actives have a fitted effect of over 50% in size; also: potency is read from the fitted curve at half-maximal effect
Chromobox protein homolog 1 (Homo sapiens), sequence (P83916 whole entry, looked up): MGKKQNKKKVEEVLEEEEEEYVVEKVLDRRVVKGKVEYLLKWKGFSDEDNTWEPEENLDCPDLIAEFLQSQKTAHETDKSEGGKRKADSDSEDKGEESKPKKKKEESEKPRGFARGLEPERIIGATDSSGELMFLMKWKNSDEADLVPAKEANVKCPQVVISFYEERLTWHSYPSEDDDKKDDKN
Method in brief: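 AlphaScreen proximity signal from streptavidin donor and nickel chelate acceptor beads (final 10 ug/mL) after 30 min dark incubation. Compounds had 30 min at room temperature with preformed complex of 50 nM HP1-beta and 50 nM b-H3(1-18)K9me3 in PBS pH 7.4 with 0.01% Tween-20.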

[10] = biological target: Methanococcus maripaludis chaperonin (MmCpn) (UniProt Q6LX38); assay: High-Throughput Screening for Modulators of Cytosolic Chaperonin Activity: MmCpn Primary Screen (AID 488978);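 also: 50 nM MmCpn enzyme hydrolysing 30 µM ATP at 37 °C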
Method in brief: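 ATPase activity of 50 nM MmCpn was assayed with 30 uM ATP, 10 minutes at 37C, after a 5 min compound preincubation at room temperature. ADP production was read as HTRF emission at 590 and 665 nm.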

[11] = biological target: Transient receptor potential cation channel subfamily V member 1 (Homo sapiens) (UniProt Q8NER1); assay: HTS Assay for Compounds that Act as Enhancers of the Vanilloid Receptor 1 (AID 488979)
Method in brief: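 TRPV1-expressing cells loaded with Fluo-8 calcium dye; compounds added and calcium influx read kinetically for 3 min (agonist phase), then capsaicin at EC20 added and read 2 min more for enhancement. Fluorescence ex 480/em 520 nm.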

[12] = biological target: Thyrotropin receptor (Homo sapiens) (UniProt P16473); assay: qHTS Assay for Antagonists of the Thyroid Stimulating Hormone Receptor (AID 488980); also: series mostly up to about 58 µM
Thyrotropin receptor (Homo sapiens), sequence (P16473 whole entry, looked up): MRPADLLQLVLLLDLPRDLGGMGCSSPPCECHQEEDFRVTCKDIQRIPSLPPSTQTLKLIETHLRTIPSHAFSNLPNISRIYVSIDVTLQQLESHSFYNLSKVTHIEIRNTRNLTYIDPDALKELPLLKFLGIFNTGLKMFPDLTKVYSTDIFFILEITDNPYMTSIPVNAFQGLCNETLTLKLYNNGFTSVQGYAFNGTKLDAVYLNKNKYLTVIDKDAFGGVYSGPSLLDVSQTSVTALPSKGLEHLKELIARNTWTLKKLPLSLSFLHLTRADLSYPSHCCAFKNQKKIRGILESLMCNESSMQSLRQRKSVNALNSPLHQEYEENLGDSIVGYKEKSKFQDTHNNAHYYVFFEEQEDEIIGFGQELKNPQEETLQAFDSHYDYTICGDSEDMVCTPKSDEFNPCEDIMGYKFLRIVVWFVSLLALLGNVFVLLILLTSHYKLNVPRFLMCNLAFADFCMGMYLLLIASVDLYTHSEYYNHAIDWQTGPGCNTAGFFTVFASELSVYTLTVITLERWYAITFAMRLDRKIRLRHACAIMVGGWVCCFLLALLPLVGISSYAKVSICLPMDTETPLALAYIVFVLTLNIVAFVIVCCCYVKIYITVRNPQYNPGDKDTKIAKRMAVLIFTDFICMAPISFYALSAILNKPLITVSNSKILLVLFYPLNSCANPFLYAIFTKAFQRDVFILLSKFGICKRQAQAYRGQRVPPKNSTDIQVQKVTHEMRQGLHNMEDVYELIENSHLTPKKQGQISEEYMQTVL
Method in brief: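 Inhibition of cAMP raised by EC80 TSH (4 nM final) was read by HTRF, with lysate cAMP competing against cAMP-d2 for cryptate antibody after 30 min at room temperature. The cells were transfected HEK293 held in phosphodiesterase inhibitor RO 20-1724 at 70 uM.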

[13] = biological target: D(1A) dopamine receptor (Homo sapiens) (UniProt P21728); assay: HTS Assay for Allosteric Agonists of the Human D1 Dopamine Receptor: Primary Screen for Agonists (AID 488981)
D(1A) dopamine receptor (Homo sapiens), sequence (P21728 whole entry, looked up): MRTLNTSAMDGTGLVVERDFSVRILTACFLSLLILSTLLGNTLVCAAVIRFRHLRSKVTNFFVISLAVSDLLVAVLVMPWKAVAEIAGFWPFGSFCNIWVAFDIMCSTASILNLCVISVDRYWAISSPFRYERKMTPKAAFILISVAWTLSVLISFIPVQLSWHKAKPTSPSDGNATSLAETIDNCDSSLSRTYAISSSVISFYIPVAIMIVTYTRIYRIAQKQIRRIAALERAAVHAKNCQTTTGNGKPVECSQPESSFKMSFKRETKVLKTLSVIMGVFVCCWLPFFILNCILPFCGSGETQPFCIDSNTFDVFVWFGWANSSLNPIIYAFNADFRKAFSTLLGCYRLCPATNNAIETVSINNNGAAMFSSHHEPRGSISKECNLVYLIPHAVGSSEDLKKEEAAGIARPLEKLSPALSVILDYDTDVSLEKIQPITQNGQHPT
Method in brief: (§1)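 Tetracycline-induced HEK293 T-REx cells force-coupled to calcium signalling were incubated overnight at 30 C and dye-loaded at room temperature. Calcium flux over 180 s after compound addition flagged agonists; a further 180 s read after EC20 dopamine flagged potentiators.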

[14] = biological target: D(1A) dopamine receptor (Homo sapiens) (UniProt P21728); assay: HTS Assay for Allosteric Agonists of the Human D1 Dopamine Receptor: Primary Screen for Potentiators (AID 488982); also: potency is read from the fitted curve at half-maximal effect
Method in brief: as §1

[15] = biological target: D(1A) dopamine receptor (Homo sapiens) (UniProt P21728); assay: HTS Assay for Allosteric Agonists of the Human D1 Dopamine Receptor: Primary Screen for Antagonists (AID 488983);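 also: calcium flux response to an EC80 dopamine challenge measured with no-wash dye; nearly all actives have a fitted effect of over 65% in size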
Method in brief: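 Calcium-flux read-out in inducible HEK293 T-REx cells expressing D1, dye-loaded 30–90 min at room temperature. Kinetic reads: 180 s after compound (agonist phase), then 180 s after an EC80 dopamine challenge.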

[16] = Validation screen for small molecules that induce genotoxicity in human embryonic kidney (HEK293T) cells expressing luciferase-tagged ELG1 (AID 493106)
Method in brief: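 ELG1-luciferase reporter readout (ONE-Glo, 30 min, room temperature) after 16 hr compound treatment at 37 °C of HEK293T cells at 2,000 per well. Rising luminescence flags genotoxic stress.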

[17] = biological target: ATPase family AAA domain-containing protein 5 (Homo sapiens) (UniProt Q96QE3); assay: Validation screen for small molecules that inhibit ELG1-dependent DNA repair in human embryonic kidney (HEK293T) cells expressing luciferase-tagged ELG1 (AID 493107); also: nearly all actives have a fitted effect of over 70% in size; also: potency is read from the fitted curve at half-maximal effect
ATPase family AAA domain-containing protein 5 (Homo sapiens), sequence (Q96QE3 whole entry, looked up, the tested form may be a part): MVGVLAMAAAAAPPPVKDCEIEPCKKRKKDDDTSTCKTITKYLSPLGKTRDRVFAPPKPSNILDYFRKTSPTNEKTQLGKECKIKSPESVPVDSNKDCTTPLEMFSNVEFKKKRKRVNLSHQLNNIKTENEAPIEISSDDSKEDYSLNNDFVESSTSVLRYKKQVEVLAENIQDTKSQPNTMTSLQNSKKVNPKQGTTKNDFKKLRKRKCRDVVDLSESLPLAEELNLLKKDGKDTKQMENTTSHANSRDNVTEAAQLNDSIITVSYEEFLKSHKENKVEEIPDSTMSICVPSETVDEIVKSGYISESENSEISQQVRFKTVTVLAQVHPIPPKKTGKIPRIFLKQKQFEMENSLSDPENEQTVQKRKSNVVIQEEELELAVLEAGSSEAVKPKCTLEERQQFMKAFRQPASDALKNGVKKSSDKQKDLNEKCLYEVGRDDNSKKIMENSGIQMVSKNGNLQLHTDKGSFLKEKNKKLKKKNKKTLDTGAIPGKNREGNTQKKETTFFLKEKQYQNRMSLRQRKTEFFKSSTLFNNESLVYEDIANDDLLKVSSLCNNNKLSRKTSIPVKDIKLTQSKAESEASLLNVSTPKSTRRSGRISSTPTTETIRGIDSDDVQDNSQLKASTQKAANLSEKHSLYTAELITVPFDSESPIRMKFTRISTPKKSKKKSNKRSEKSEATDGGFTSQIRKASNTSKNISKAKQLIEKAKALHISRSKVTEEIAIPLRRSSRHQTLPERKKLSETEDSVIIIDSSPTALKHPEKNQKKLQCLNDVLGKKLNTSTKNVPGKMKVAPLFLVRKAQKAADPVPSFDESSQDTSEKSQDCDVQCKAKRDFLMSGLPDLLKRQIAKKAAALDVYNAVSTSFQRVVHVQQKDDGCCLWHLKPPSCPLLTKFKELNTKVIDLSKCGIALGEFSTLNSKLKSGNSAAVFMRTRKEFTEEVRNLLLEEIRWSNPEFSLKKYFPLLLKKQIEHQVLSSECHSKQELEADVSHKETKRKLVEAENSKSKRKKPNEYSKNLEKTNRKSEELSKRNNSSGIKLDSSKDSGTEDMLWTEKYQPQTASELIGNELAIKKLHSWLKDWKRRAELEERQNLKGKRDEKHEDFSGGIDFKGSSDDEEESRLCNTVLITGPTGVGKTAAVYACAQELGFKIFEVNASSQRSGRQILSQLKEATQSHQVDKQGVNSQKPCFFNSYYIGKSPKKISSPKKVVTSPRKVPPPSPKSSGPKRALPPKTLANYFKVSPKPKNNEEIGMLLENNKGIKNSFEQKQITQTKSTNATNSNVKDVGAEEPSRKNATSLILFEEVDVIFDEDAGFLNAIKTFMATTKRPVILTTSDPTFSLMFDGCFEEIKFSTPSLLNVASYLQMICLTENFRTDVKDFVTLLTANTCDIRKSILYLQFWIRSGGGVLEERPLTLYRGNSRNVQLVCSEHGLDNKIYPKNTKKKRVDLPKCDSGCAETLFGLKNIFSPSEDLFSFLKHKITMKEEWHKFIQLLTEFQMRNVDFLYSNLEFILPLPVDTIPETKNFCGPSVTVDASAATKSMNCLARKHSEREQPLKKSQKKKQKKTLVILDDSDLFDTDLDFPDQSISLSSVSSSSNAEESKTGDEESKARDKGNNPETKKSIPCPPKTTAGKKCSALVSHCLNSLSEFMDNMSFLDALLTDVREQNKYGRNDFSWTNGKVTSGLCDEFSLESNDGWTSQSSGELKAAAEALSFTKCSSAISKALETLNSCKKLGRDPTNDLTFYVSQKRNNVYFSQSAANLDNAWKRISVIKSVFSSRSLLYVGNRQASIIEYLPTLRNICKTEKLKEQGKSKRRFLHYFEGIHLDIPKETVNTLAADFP
Method in brief: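 Luciferase read-out, ONE-Glo, 30 min at room temperature, follows 16 h co-exposure at 37 C of compound and the DNA-damaging agent 5-fluorouridine. Cells: HEK293T with ELG1-luciferase fusion, 2,000 per well, DMSO as vehicle.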

[18] = biological target: Thyrotropin-releasing hormone receptor (Homo sapiens) (UniProt P34981); assay: qHTS for Small Molecule Agonists and Allosteric Enhancers of Human TRH Receptor: Validation Screen for Agonists (AID 493127;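 active = calcium activation more than 3 SD above the typical response in the agonist read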;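 also: intracellular calcium rise by fluo-8 fluorescence before TRH EC20 addition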); settings: TRH receptor agonist cell assay; at 2 µM; stronger effect = higher value
Thyrotropin-releasing hormone receptor (Homo sapiens), sequence (P34981 whole entry, looked up): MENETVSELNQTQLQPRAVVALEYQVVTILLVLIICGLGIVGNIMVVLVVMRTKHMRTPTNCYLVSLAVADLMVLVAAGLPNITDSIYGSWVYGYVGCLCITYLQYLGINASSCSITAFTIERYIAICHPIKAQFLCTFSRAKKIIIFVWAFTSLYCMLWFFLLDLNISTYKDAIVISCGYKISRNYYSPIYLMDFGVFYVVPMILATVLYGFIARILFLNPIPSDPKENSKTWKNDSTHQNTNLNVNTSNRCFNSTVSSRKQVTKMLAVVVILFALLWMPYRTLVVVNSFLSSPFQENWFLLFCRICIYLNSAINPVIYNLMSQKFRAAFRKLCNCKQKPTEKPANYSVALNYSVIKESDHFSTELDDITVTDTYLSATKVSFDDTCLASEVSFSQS
Method in brief: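 Compound-evoked intracellular calcium release in fluo-8-loaded TRHR cells, read kinetically on FDSS (Ex 480/Em 530, 1 s/cycle) after 23 nL pintool transfer. Agonist phase preceded 10 nM TRH EC20 addition.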

[19] = qHTS Validation Assay to Find Inhibitors of Chronic Active B-Cell Receptor Signaling (AID 485345; active = well fitted curve in the direction sought with a large enough effect in the main read-out, with a control signal flat, not every such curve was filed as active)
Method in brief: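 TMD8 ABC-DLBCL cells with dox-inducible green luciferase–IκBα fusion and red native luciferase; compounds 46 uM–3 nM, 4 h at 37C with doxycycline in 0.5% FBS IMDM. Green/red ratio normalized to basal and 10 uM MG-132.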

[20] = biological target: ATP-dependent 6-phosphofructokinase (Trypanosoma brucei brucei) (UniProt O15648); assay: qHTS Assay to Find Inhibitors of T. brucei phosphofructokinase: hit validation (AID 492961);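 also: luminescence reports ADP formed as PFK phosphorylates fructose-6-phosphate with ATP; series mostly up to about 51 µM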
Method in brief: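 PFK 1.25 nM, F6P 0.5 mM, ATP 0.1 mM, MgCl2 5 mM, 0.1 M TEA pH 8.0, Tween20 0.01%, BSA 0.1%; 45 min RT. ADP-Glo two-step detection, luminescence. qHTS titration; curve fitting with curve-class categorization.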

Row | Compound | outcome [1] | outcome [2] | Potency [3] | Potency [4] | outcome [5] | Potency [6] | Potency [7] | Potency [8] | Potency [9] | outcome [10] | outcome [11] | outcome [12] | Potency [13] | Potency [14] | Potency [15] | Potency [16] | Potency [17] | activation [18] | outcome [19] | outcome [20]
1 | COC[C@H]1OC(=O)c2coc3c2[C@@]1(C)C1=C(C3=O)C2CCC(=O)[C@@]2(C)C[C@H]1OC(C)=O (stereo partly drawn) | inactive | inactive | inactive | 8.28 µM (active) | inactive | 11.9 µM (active) | inactive | inactive | inactive | inactive | inactive | inactive | inactive | inactive | inactive | inactive | inactive | 0.25% |  | 
2 | CC(=O)[C@H]1CC[C@H]2[C@@H]3CC[C@H]4C[C@](C)(O)CC[C@]4(C)[C@H]3CC[C@]12C | inactive | inactive | inactive |  | inactive | inactive | inactive | inactive | inactive | inactive |  |  | inactive | inactive | inactive | inactive | inactive |  | inactive | inactive
3 | CCC1(C2=NCCN2)Cc2ccccc2O1 (stereo not drawn) | inactive | inactive | inactive | inactive | inactive | inactive | inactive | inactive | inactive | inactive | inactive | inactive | inactive | 2.31 µM (active) | inactive | inactive |  | 0.812% | inactive | 
4 | NCC1(CC(=O)O)CCCCC1 | inactive | inactive |  | inactive | inactive | inactive | inactive | inactive | inactive | inactive | inactive | inactive | inactive | inactive | inactive | inactive | inactive | 1.12% | inactive | 
5 | COc1ccc(C(CN(C)C)C2(O)CCCCC2)cc1 (stereo not drawn) | inactive | inactive | 5.36 µM (active) |  | inactive | inactive | inactive | inactive | inactive | inactive |  |  | inactive | inactive | inactive | inactive | inactive |  | inactive | inactive
6 | Cc1cccc(C)c1NC(=O)CN1CCCC1=O | inactive | inactive | inactive |  | inactive | inactive | inactive | inactive | inactive | inactive |  |  | inactive | inactive | inactive | inactive | inactive |  | inactive | 
7 | NCC(O)c1ccc(O)cc1 (stereo not drawn) | inactive | inactive |  | inactive | inactive | inactive | inactive | inactive | inactive | inactive | inactive | inactive | inactive | inactive | inactive | inactive | inactive | 0.812% | inactive | 
8 | c1ccc(C2CC2)c(OCC2=NCCN2)c1 | inactive | inactive | inactive | inactive | inactive | inactive | inactive | inactive |  | inactive | inactive | inactive | inactive | inactive | inactive | inactive | inactive | 0.562% | inactive | 
9 | Cc1ncc(CNC(=O)N(CCCl)N=O)c(N)n1 | inactive | inactive | inactive | inactive | inactive | inactive | inactive | inactive | inactive | inactive | inactive | inactive | inactive | inactive | inactive | inactive | inactive | 1.5% | inactive | 
10 | O=C1NCN(c2ccccc2)C12CCN(CC1COc3ccccc3O1)CC2 (stereo not drawn) | inactive | inactive | inactive | inactive | inactive | inactive | inactive | inactive |  | inactive | inactive | inactive | inactive | inactive | inactive | inactive |  | 0.562% | inactive | 
11 | Nc1ccncc1 | inactive | inactive |  | inactive | inactive | inactive | inactive | inactive |  | inactive | inactive | inactive | inactive | inactive | inactive | inactive | inactive | 1.19% | inactive | 
12 | CC(C)=CCOc1c2occc2cc2ccc(=O)oc12 | inactive | inactive |  |  | inactive | inactive | inactive | inactive |  | inactive |  |  | inactive | inactive | inactive | inactive | inactive |  | inactive | 
13 | COc1ccccc1N1CCNCC1 | inactive | inactive |  | inactive | inactive |  | inactive | inactive | inactive | inactive | inactive | inactive | inactive | inactive |  | inactive | inactive | -7.69% | inactive | inactive
14 | Fc1ccc(C(OCCN2CCN(CCCc3ccccc3)CC2)c2ccc(F)cc2)cc1 | inactive | inactive | inactive | inactive | inactive | inactive | inactive | 15.8 µM (active) | 39.8 µM (active) | inactive | inactive | inactive | inactive | inactive | inactive | inactive | 23.1 µM (active) | -5.62% |  | 
